Where “and” joins values, the source holds several entries; their conditions need not be identical. Equal entries are not always repeated. Results filed as inconclusive are left out. Calls of active or inactive are those of the source. Calls follow the shape of the dose curve; as a rule, active = well fitted inhibition curve with a large enough effect in the repeat runs; inconclusive = weak or mixed curves; inactive = no such curve, though single readings can be large or run the other way.
The molecules below were run against Cytochrome P450 1A2 (Homo sapiens) (UniProt P05177) (assay: Cytochrome P450 Family 1 Subfamily A Member 2 (CYP1A2) small molecule antagonists: luciferase reporter qHTS assay (AID 1671199; also: nearly all actives have a fitted effect of over 50% in size)). Details: P450-Glo CYP1A2 enzyme, luciferin luminescence, 1 h; series mostly up to 115 µM.
Sequence of Cytochrome P450 1A2 (Homo sapiens) (P05177 whole entry, looked up): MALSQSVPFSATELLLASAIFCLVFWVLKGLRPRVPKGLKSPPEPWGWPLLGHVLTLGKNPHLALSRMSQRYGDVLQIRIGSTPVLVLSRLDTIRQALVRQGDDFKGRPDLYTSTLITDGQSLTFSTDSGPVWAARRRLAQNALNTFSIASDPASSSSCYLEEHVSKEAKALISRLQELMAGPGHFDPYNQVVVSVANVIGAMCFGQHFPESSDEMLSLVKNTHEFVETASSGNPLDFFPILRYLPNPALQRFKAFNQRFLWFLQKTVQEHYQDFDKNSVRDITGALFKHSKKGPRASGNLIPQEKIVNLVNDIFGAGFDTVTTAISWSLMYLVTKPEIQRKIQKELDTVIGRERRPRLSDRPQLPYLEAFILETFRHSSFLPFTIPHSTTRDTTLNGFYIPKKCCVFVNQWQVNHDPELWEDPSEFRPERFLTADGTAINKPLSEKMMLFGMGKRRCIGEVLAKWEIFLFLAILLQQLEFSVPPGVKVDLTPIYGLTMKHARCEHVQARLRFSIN
Text: National Center for Advancing Translational Sciences [NCATS]
U.S. Environmental Protection Agency [EPA]
National Institutes of Environmental Health Sciences [NIEHS]
National Toxicology Program [NTP]
U.S. Food and Drug Administration [FDA]
Cytochrome P450 (CYP) enzymes are membrane-bound hemeproteins that play a key role in metabolism of drugs and xenobiotics. Evaluation of the effect of chemicals on CYP isozymes is useful to minimize the adverse drug reactions and toxicities in drug development process. Tox21 chemicals were tested for their effect on CYP enzyme activities by using P450-Glo (TM) screening systems (Promega Corporation, Madison, WI). These systems provide a luminescent method containing proluciferin substrates and are converted to luciferin products by CYP isozymes. The luciferin products formed are detected with a luciferin detection reagent, and the amount of light produced is proportional to CYP activity. P450-Glo (TM) CYP1A2 screening system (Catalog. No. V9770) was used to detect the compounds that interfere in CYP1A2 activity. The positive control compound used for CYP1A2 assay is furafylline (Sigma-Aldrich, St. Louis, MO).
Tox21 Assay Protocol Summary:
Two ul of enzyme-substrate mix was dispensed into medium binding white/solid 1536-well plates (Greiner Bio-One North America Inc., Monroe, NC) using a BioRaptr Flying Reagent Dispenser (FRD, Beckman Coulter, Brea, CA). Compounds dissolved in DMSO and positive control (furafyllline) were transferred to the assay plates at 23 nl using a Pintool station (Wako, San Diego, CA). The assay plates were incubated at room temperature for 10 min. Then 2 ul of NADPH regeneration solution was added to each well of the assay plates using an FRD and incubated at room temperature for 1 h. The reaction was stopped by adding 4 ul of detection reagent using an FRD and after 20 min incubation at room temperature the luminescence signal was measured using a ViewLux plate reader (Perkin Elmer, Shelton, CT). Data were expressed as relative luminescence units.
In the case of `CCOP(=O)(OCC)Oc1cc(C)nc(C(C)C)n1`, the Potency was 35.8 µM (active). `Cc1c([N+](=O)[O-])c(C)c([N+](=O)[O-])c(C(C)(C)C)c1[N+](=O)[O-]` was tested, and the Potency was 5.03 µM (active). In the case of `Nc1nc(N)c(N)c(N)n1`, the Potency was 35.7 µM (active). `CSC(C)(C)/C=N/O` was tested, and the Potency was “inactive”. In the case of `Nc1ccc(Cl)cc1C(=O)c1ccccc1F`, the Potency was 15.5 µM (active). With `Cc1cc(C2CC2)nc(Nc2ccccc2)n1` the Potency was 2.52 µM (active). For `Nc1ccccc1-c1ccccc1`, the Potency was 35.4 µM (active). With `CC1CCCC1` the Potency was 39.3 µM (active). `N#Cc1ccc(N(CC(N)=O)CC(F)(F)F)cc1C(F)(F)F` was tested, and the Potency was 39.9 µM (active). With `N#Cc1sc2c(=O)c3ccccc3c(=O)c=2sc1C#N` the Potency was 31.7 µM (active). `CCn1cc[n+](C)c1` (tested in a mixture with another compound) was tested, and the Potency was “inactive”. With `N#CSCc1ccccc1` the Potency was 80 µM (active). In the case of `CN=C=O`, the Potency was 36.1 µM (active). For `Nc1nc(N)nc(Cl)n1`, the Potency was “inactive”. With `CCCCN(CCCC)C(=S)[S-].CCCCN(CCCC)C(=S)[S-].[Ni+2]` the Potency was “inactive”. With `CN1CCc2cc(Cl)c(O)cc2[C@H]2c3ccccc3CC[C@@H]21` the Potency was “inactive”. `O=[N+]([O-])c1cc(C(F)(F)F)c(Cl)c([N+](=O)[O-])c1Nc1ncc(C(F)(F)F)cc1Cl` was tested, and the Potency was 35.6 µM (active). For `COP(=O)(OC)O/C(=C\Cl)c1cc(Cl)c(Cl)cc1Cl`, the Potency was 1.42 µM (active). In the case of `CCC[CH2][Sn]([CH2]CCC)([O]C(C)=O)[O]C(C)=O`, the Potency was “inactive”. In the case of `Clc1ccc(C(c2ccc(Cl)cc2)C(Cl)Cl)cc1`, the Potency was 6.43 µM (active) and 8.94 µM (active). `CNC(C)(C)Cc1ccccc1` was tested, and the Potency was “inactive”. With `S=C=NCCc1ccccc1` the Potency was 10.1 µM (active). In the case of `CCCCc1ccccc1`, the Potency was “inactive”. `CC(Cc1ccc2c(c1)OCO2)NO` (stereo not given) was tested, and the Potency was 6.11 µM (active). With `C[C@@H]1CC2=CC(=O)CC[C@@H]2[C@H]2CC[C@@]3(C)[C@@H](CC[C@]3(C)O)[C@@H]21` the Potency was “inactive”. `COc1ccc(Cc2nccc3cc(OC)c(OC)cc23)cc1OC` was tested, and the Potency was “inactive”. `COP(=O)(OC)Oc1ccc([N+](=O)[O-])cc1` was tested, and the Potency was “inactive”. In the case of `Oc1cccc(Cl)c1Cl`, the Potency was 35.7 µM (active). With `Cc1ccc([N+](=O)[O-])[c]2c1[O][Hg]2` the Potency was 3.23 µM (active). In the case of `CCC(C)c1cccc(C(C)CC)c1O` (stereo not given), the Potency was 22.4 µM (active). In the case of `C#CC1(O)CCCCC1`, the Potency was “inactive”. For `c1ccc2c(c1)cc1ccc3cccc4ccc2c1c34`, the Potency was 0.363 µM (active). With `Nc1ccc(N=Nc2ccccc2)cc1` the Potency was 4.61 µM (active). For `N#CC(C#N)=NNc1cccc(Cl)c1`, the Potency was 8.94 µM (active). With `CN1C2CCC(C)(C)C1CC(OC(=O)C(O)(c1cccs1)c1cccs1)C2` (stereo not given) the Potency was “inactive”. `COP(=S)(NC(C)C)Oc1ccc(C)cc1[N+](=O)[O-]` (stereo not given) was tested, and the Potency was 11.2 µM (active). With `NC1CCC(CC2CCC(N)CC2)CC1` (stereo not given) the Potency was “inactive”. For `CN/C(=N\[N+](=O)[O-])NCc1cnc(Cl)s1`, the Potency was “inactive”. With `O=S(=O)(O)F` the Potency was “inactive”. For `O=C(CCCCl)c1ccc(F)cc1`, the Potency was 11.5 µM (active).
Potency is read from the fitted curve at half-maximal effect.
